Compounds with a hit are over-represented: about 5.3% of the library has one in this group of screens.
JMJD2A Tudor: qHTS Assay for Inhibitors of JMJD2A-Tudor Domain; actives 4.4% (n = 390,000); AID 504339, 2011; AlphaScreen JMJD2A-Tudor / H3K4me3 peptide binding; Potency, µM (doses to about 114 µM), for inactives: at the highest dose activity change, negative = inhibition, most hits filed as inhibitors; note: potency is the fitted concentration of half-maximal effect; % is set by controls: 0 for no effect and ±100 for the full control effect; nearly all actives have a fitted effect of over 50% in size
TDP1 block: qHTS Assay for Inhibitors of Tyrosyl-DNA Phosphodiesterase (TDP1); AID 485290, 2010; Potency, µM (titrated, usually from 130 µM), for inactives: at the highest dose activity change, negative = inhibition, actives largely listed as inhibitors; recombinant TDP1, AlphaScreen DNA substrate cleavage; actives 0.28% (n = 350,000); note: potency is the fitted concentration of half-maximal effect; % is set by controls: 0 for no effect and ±100 for the full control effect; nearly all actives have a fitted effect of over 40% in size
Target sequence (Q9NUW8 whole entry, looked up): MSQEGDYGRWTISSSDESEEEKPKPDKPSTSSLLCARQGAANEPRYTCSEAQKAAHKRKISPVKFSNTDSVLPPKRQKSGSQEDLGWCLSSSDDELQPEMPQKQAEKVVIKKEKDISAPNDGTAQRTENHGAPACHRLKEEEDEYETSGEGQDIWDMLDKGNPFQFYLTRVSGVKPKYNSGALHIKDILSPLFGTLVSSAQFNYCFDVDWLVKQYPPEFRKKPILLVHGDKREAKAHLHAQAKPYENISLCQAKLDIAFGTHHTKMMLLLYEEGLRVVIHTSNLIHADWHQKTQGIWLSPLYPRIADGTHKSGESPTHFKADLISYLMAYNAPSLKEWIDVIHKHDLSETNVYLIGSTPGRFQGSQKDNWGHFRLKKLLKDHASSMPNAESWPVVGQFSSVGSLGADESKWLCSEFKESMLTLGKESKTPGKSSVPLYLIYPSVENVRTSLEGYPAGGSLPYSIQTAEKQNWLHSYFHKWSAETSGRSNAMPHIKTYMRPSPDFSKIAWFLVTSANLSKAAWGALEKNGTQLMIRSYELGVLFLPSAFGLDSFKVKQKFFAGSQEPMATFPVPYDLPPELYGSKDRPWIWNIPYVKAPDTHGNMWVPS
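Steps: enzyme plus compound, 15 min RT; add biotin/phosphotyrosine-FITC oligonucleotide (15 nM final), react 5 min; add donor/acceptor beads (10 ug/ml final), 10 min; read AlphaScreen. Tdp1 at 1 nM final.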
CtBP-E1A blk: qHTS Assay for Inhibitors of the CtBP/E1A Interaction. AID 651724, 2012. activity change, % (concentration not given with the values). AlphaScreen GST-E1A/His-CtBP binding, 1536-well; stronger effect = lower value. actives 0.49% (n = 340,000). CtBP / adenovirus E1A interaction (AlphaScreen); in the data active = activity change below about -65%; inconclusive = mostly about -30% to -63%; note: % is set by controls: 0 for no effect and ±100 for the full control effect
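In 5 uL wells, 23 nL compound meets equimolar GST-E1A and His-CtBP (5X stock 125 nM each) for 2 h, 37 °C. Beads (5X, 50 ug/mL) then 1 h, 37 °C, dark.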
Six1-Eya2 inh: qHTS Assay for Inhibitors of the Six1/Eya2 Interaction; Homeobox protein SIX1 (Homo sapiens) + Protein phosphatase EYA2 (Homo sapiens), …; AlphaScreen GST-Six1/His-Eya2 binding, biochemical; stronger effect = lower value; activity change, % (test concentration not listed); actives 0.56% (n = 360,000); AID 651725, 2012; in the data active = activity change below about -65%; inconclusive = mostly about -30% to -63%; note: % is set by controls: 0 for no effect and ±100 for the full control effect
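Compounds are tested against tagged Six1 and Eya2 proteins bridged by glutathione donor and nickel acceptor beads; after a one-hour incubation at 37 °C without light, AlphaScreen emission is recorded.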
BAZ2B inh: qHTS Assay for Inhibitors of BAZ2B | AlphaScreen BAZ2B-H3K14Ac peptide displacement | Potency, µM (series often up to 114 µM), for the others: at the top dose activity change, negative = inhibition, hits mostly inhibitors | actives 4.4% (n = 360,000) | AID 504333, 2011; note: potency is the fitted concentration of half-maximal effect; % is set by controls: 0 for no effect and ±100 for the full control effect; nearly all actives have a fitted effect of over 60% in size
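AlphaScreen displacement of biotin-H3(5-23)K14Ac peptide (50 nM final) from BAZ2B (50 nM final) in PBS pH 7.4, 0.01% Tween-20; complex preformed 30 min RT, then compounds (top 110 uM) 30 min RT, beads 20 min dark.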
HP1b chromo inh: HTS for Inhibitors of HP1-beta Chromodomain Interactions with Methylated Histone Tails; Potency, µM (highest dose often 114 µM), without a hit: top-dose activity change, negative = inhibition, actives largely listed as inhibitors; actives 0.56% (n = 390,000); AlphaScreen HP1-beta / biotin-H3K9me3 peptide binding; Chromobox protein homolog 1 (Homo sapiens), P83916; note: potency is the fitted concentration of half-maximal effect; nearly all actives have a fitted effect of over 70% in size
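HP1-beta protein (50 nM final) preincubated 30 min at room temperature with biotinylated H3(1-18)K9me3 peptide (50 nM) in PBS pH 7.4, 0.01% Tween-20, then compound added for 30 min. AlphaScreen streptavidin donor/nickel chelate acceptor beads (10 ug/mL final), 30 min dark, luminescence read.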
Active calls of the source: *; ? = inconclusive; nt = no result given; [ ] = another dose, or the depositor's remark. Unless noted, calls come from the whole dose curve; as a rule, active = well fitted inhibition curve with a large enough effect; inconclusive = small, poorly fitted or top-dose-only effect; inactive = no such curve, though single readings can be large or run the other way.

SMILES | JMJD2A Tudor | TDP1 block | CtBP-E1A blk | Six1-Eya2 inh | BAZ2B inh | HP1b chromo inh
COc1cc(NC(=O)c2cc3ccccc3cc2O)c(OC)cc1Cl | 2.7% | nt | nt | -0.4 | -25.6% | 56.5%
COc1ccc([C@H]2C=C(C(=O)O)O[C@@H](OCCCCO)C2)cc1 | 56.2µM* | 1.2% | -17.7 | -11.1 | ? | 35.2%
Cc1ccc(Cl)cc1NC(=O)c1ccc(-c2nc(CSc3ccccc3)c(C)o2)cc1 | 4.8% | -5.6% | nt | nt | -11.3% | 37.2%
Cc1cc2c(cc1S(=O)(=O)Nc1cccc(Cl)c1C)n(C)c(=O)c(=O)n2C | -16.5% | 5.0% | nt | nt | 0.0% | -11.1%
COc1ccc(-n2cc(C(=O)Nc3ccccc3C#N)c3ccccc3c2=O)cc1 | -28.3% | 0.0% | nt | nt | -24.3% | 30.2%
O=C(Nc1c(C(=O)N2CCN(c3ccccc3F)CC2)oc2ccccc12)c1cccc(F)c1 | -4.5% | 3.2% | nt | nt | ? | 49.1%
O=C(/C=C/c1cccs1)NC(=S)Nc1ccccc1 | ? | 5.9% | -2.5 | -1.2 | 31.6µM* | 2.0%
CCSc1nnc(NC(=O)c2ccccn2)s1 | 8.91µM* | 11.4% | -91.4* | -94.2* | 6.31µM* | 61.1%
CCN(CC)CCCn1c(=S)[nH]c2ncccc2c1=O | 8.91µM* | -3.5% | -19.3 | -7.9 | -8.7% | ?
CCOC(=O)CNC(=O)O[C@@H]1C(=O)c2cc(OC)ccc2O[C@H]1c1ccc(OC)c(Br)c1 | nt | 8.1% | nt | nt | nt | nt
Cc1nc(N2CCOCC2)c2nc(-c3ccccc3)n(CCN3CCCCC3)c2n1 | nt | 6.9% | nt | nt | nt | nt
CN(C)C1(CNCC(O)c2ccccc2)CCCCC1 (stereo unspecified) | 20µM* | nt | 8.9 | 7.1 | 70.8µM* | ?
Cc1cccc(-n2c(Cn3nc(C)c([N+](=O)[O-])c3C)n[nH]c2=S)c1 | 22.4µM* | -2.0% | 0.4 | -0.2 | 11.7%[57.1 µM] | -7.2%
Cc1ccc(-n2c(SCC(=O)Nc3ccc4c(c3)OCO4)nnc2-c2cccs2)cc1 | 56.2µM* | 3.1% | -3.9 | -0.8 | 11.1% | 30.3%
COc1ccccc1N1CCN(C(CNC(=O)C(=O)NCCCN(C)C)c2cccnc2)CC1 (stereo unspecified) | 1.6% | 3.9% | nt | nt | 3.4% | 39.3%
Cn1c(CSCCOc2ccccc2)n[nH]c1=S | 6.31µM* | 5.7% | 6.7 | 6.2 | -21.1% | 5.4%
COc1ccc(CCNC(=O)CN2CCN(c3ccccc3Cl)CC2)cc1 | -16.7% | 0.9% | -4.6 | -2.3 | -15.0% | 12.6%
CCOc1ccc(CN2CCN(C(=O)c3ccco3)CC2)cc1 | 20µM* | 3.6% | -24.6 | 1.6 | -35.5% | ?
CCOc1ccccc1CN1CCc2nc(N3CCN(C)CC3)ncc2C1 | -22.2% | 3.8% | nt | nt | 79.4µM* | 54.8%
O=C1CCC=C1[C@@H](O)CCc1ccccc1 | nt | 3.7%[21 µM] | nt | nt | nt | nt
COc1ccccc1N1CCN(c2nc(C)nc3c2oc2ccccc23)CC1 | 44.7µM* | 9.5% | ? | -24.5 | 50.1µM* | 4.9%
Cn1ccc(=S)c2ccccc21 | 8.91µM* | 0.0% | -5.7 | -0.6 | nt | -3.3%
O=C(O)c1cc(N/N=C/c2ccc(-c3ccccc3)cc2)ccc1Cl | 31.6µM* | nt | nt | -11.2 | ? | -24.8%
Cc1cc(C)n(C(C)CC(=O)Nc2cccc(C(F)(F)F)c2)n1 (stereo unspecified) | -14.7% | -3.2% | nt | nt | -4.2% | 25.4%
CCC(=O)N1CCc2cc(Br)cc(S(=O)(=O)N3CCCC(C(=O)Nc4cccc(Cl)c4C)C3)c21 (stereo unspecified) | -19.1% | -1.8% | nt | nt | 0.5% | 35.8%
COn1c(=O)c(-c2cccc(Br)c2)[n+]([O-])c2ccccc21 | -6.9% | 2.4% | 7.6 | 3.7 | -34.8% | 38.8%

Compound activity as filed in PubChem.
